Assay [1] in a line: CEETOX_H295R_11DCORT_noMTC: CeeTox H295R High-throughput Steroidogenesis Assay for 11-Deoxycortisol (11DCORT), maximum tolerated concentration (MTC) filtered results only (AID 2283911; active = hit-call score of the fitted dose curve at least 0.9, where 1 is the maximum; inactive = score below 0.9). To be noted: actives raise or lower the signal. In short, it runs like this:
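HPLC-MS/MS read-out of 11-deoxycortisol after MTBE extraction of H295R medium. Cells: forskolin 10 uM pre-stimulation 48 h, chemical 48 h, 0.1% DMSO final. Bidirectional fit vs DMSO baseline; no MTC filtering.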

Assay [2] can be described thus: CEETOX_H295R_OHPREG_noMTC: CeeTox H295R High-throughput Steroidogenesis Assay for OH-Pregnenolone (OHPREG), maximum tolerated concentration (MTC) filtered results only (AID 2283912; active = hit-call score of the fitted dose curve at least 0.9, where 1 is the maximum; inactive = score below 0.9). To be noted: actives raise or lower the signal. Put shortly:
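H295R human adrenal cells, forskolin-prestimulated (10 uM, 48 h), then exposed to test chemical in 0.1% DMSO for 48 h. 17alpha-hydroxypregnenolone in medium measured by HPLC-MS/MS after MTBE extraction; bidirectional fit versus DMSO, concentrations not MTC-filtered.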

The nature of assay [3]: CEETOX_H295R_OHPROG_noMTC: CeeTox H295R High-throughput Steroidogenesis Assay for OH-Progesterone (OHPROG), maximum tolerated concentration (MTC) filtered results only (AID 2283914; active = hit-call score of the fitted dose curve at least 0.9, where 1 is the maximum; inactive = score below 0.9). To be noted: actives raise or lower the signal. Put shortly: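 H295R human adrenal cells prestimulated 48 h with 10 uM forskolin, then exposed 48 h to test chemical (0.1% DMSO final). Medium 17alpha-hydroxyprogesterone extracted with MTBE, quantified by HPLC-MS/MS; bidirectional fit versus DMSO, concentrations not MTC-filtered.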

Assay [4] in a line: CEETOX_H295R_CORTISOL_noMTC: CeeTox H295R High-throughput Steroidogenesis Assay for Cortisol, maximum tolerated concentration (MTC) filtered results only (AID 2283916; active = hit-call score of the fitted dose curve at least 0.9, where 1 is the maximum; inactive = score below 0.9). The note with it: actives raise or lower the signal. Put shortly:
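H295R adrenal cells were pre-stimulated 48 h with 10 uM forskolin, then exposed 48 h to test chemical in 0.1% DMSO. Medium cortisol was measured by MTBE extraction and HPLC-MS/MS; bidirectional fit versus DMSO, concentrations not MTC-filtered.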

Assay [5] in a line: CEETOX_H295R_CORTIC_noMTC: CeeTox H295R High-throughput Steroidogenesis Assay for Corticosterone (CORTIC), maximum tolerated concentration (MTC) filtered results only (AID 2283917; active = hit-call score of the fitted dose curve at least 0.9, where 1 is the maximum; inactive = score below 0.9). The note with it: actives raise or lower the signal. Put shortly:
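H295R, 10 uM forskolin prestim 48 h → test chem (0.1% DMSO final) 48 h → media MTBE extraction → HPLC-MS/MS corticosterone. Bidirectional fit vs DMSO baseline; no MTT-based MTC filtering.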

The nature of assay [6]: CEETOX_H295R_DOC_noMTC: CeeTox H295R High-throughput Steroidogenesis Assay for DOC, maximum tolerated concentration (MTC) filtered results only (AID 2283918; active = hit-call score of the fitted dose curve at least 0.9, where 1 is the maximum; inactive = score below 0.9). To be noted: actives raise or lower the signal. In short, it runs like this: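 H295R cells prestimulated 48 h with 10 uM forskolin, then exposed 48 h to test chemical (0.1% DMSO final). Medium 11-deoxycorticosterone extracted with MTBE, quantified by HPLC-MS/MS; bidirectional fit versus DMSO, concentrations not MTC-filtered.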

Assay [7] in a line: CEETOX_H295R_ESTRADIOL_noMTC: CeeTox H295R High-throughput Steroidogenesis Assay for Estradiol, maximum tolerated concentration (MTC) filtered results only (AID 2283919; active = hit-call score of the fitted dose curve at least 0.9, where 1 is the maximum; inactive = score below 0.9). The note with it: actives raise or lower the signal. Put shortly: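 H295R human adrenal cells pre-stimulated 48 h with 10 uM forskolin, then exposed 48 h to chemical (0.1% DMSO final). Estradiol in medium measured by HPLC-MS/MS after MTBE extraction and dansyl derivatization; bidirectional fit versus DMSO, concentrations not MTT-filtered.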

Assay [8] in a line: CEETOX_H295R_PROG_noMTC: CeeTox H295R High-throughput Steroidogenesis Assay for Progesterone (PROG), maximum tolerated concentration (MTC) filtered results only (AID 2283920; active = hit-call score of the fitted dose curve at least 0.9, where 1 is the maximum; inactive = score below 0.9). The note with it: actives raise or lower the signal. Put shortly: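 H295R human adrenal cells were prestimulated 48 h with 10 uM forskolin, then exposed 48 h to test chemical (0.1% DMSO final). Progesterone in medium was quantified by HPLC-MS/MS; bidirectional fitting versus DMSO, concentrations not MTC-filtered.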

Assay [9] can be described thus: CEETOX_H295R_ESTRONE_noMTC: CeeTox H295R High-throughput Steroidogenesis Assay for Estrone, maximum tolerated concentration (MTC) filtered results only (AID 2283921; active = hit-call score of the fitted dose curve at least 0.9, where 1 is the maximum; inactive = score below 0.9). To be noted: actives raise or lower the signal. In short, it runs like this: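 H295R cells prestimulated 48 h with 10 uM forskolin, then exposed 48 h to chemical in 0.1% DMSO; medium estrone measured by HPLC-MS/MS after MTBE extraction and dansyl derivatization, fitted bidirectionally versus DMSO without MTT-based MTC filtering.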

The subject of assay [10] is Sodium/Iodide Symporter (NIS), SLC5A5 (gene 6528). Kind of assay: CPHEA_Stoker_NIS_Inhibition_RAIU: CPHEA's Radioactive Iodide Uptake (RAIU) Assay for Sodium/Iodide Symporter (NIS) Inhibition, Stoker and Laws Labs (AID 2283841). Put shortly:
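Iodide uptake read as CPM of intracellular 125I (final 329 pM) after 2 h room-temperature exposure in HEPES-buffered HBSS, pH 7.4. Human NIS-expressing HEK293T cells; six concentrations 0.001–100 uM, 0.5% DMSO, normalised to DMSO wells.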

Assay [11] in a line: CPHEA_Stoker_NIS_Cytotoxicity: Cytotoxicity Assessment for CPHEA's Radioactive Iodide Uptake (RAIU) Assay for Sodium/Iodide Symporter (NIS) Inhibition, Stoker and Laws Labs (AID 2283897).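 As to AC50: active means loss of ATP signal versus DMSO meaning cytotoxicity.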 In short, it runs like this:
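CellTiter-Glo ATP luminescence gauged viability in HEK293T cells expressing human NIS after 2 h chemical exposure. Concentrations ran 0.001–100 uM in 0.5% DMSO; DMSO served as baseline for the loss-of-signal fit.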

For assay [12], the target named is PGR (gene 5241) (UniProt P06401). Nature of the assay: TOX21_PR_BLA_Followup_Antagonist_ratio: Tox21 HEK293 Progesterone Receptor (PR) Antagonism Beta-lactamase Follow-Up Assay, Ratio (AID 2283934). In short, it runs like this:
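HEK293T PR-UAS-bla, 2% CS-FBS; 6 hr plating, then cpd + R5020 (1 nM final), 16 hr 37C/5% CO2. B/G FRET substrate 2 h RT. Ratio ch2/ch1 vs DMSO; CellTiter-Glo viability multiplexed, autofluorescence checked.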

Assay [13] can be described thus: TOX21_PR_BLA_Followup_Antagonist_viability: Viability Assessment in the Tox21 HEK293 Progesterone Receptor (PR) Antagonism Beta-lactamase Follow-Up Assay (AID 2283936).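 Also: hits lower the luminescence signal meaning cytotoxicity.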 In short, it runs like this:
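PR-UAS-bla HEK293T cells (3,000/well, 2% charcoal-stripped FBS) given compound plus R5020 agonist, 16 h at 37C. CellTiter-Glo added after bla read, 30 min at room temperature; luminescence loss indicates cytotoxicity.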

Assay [14] addresses PGR (gene 5241) (UniProt P06401). Kind of assay: TOX21_PR_LUC_Followup_Antagonist: Tox21 HEK293 Progesterone Receptor (PR) Antagonism Luciferase Follow-Up Assay (AID 2283938).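 Also: curve fitted upward as signal gain over DMSO baseline despite antagonist label.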 In short, it runs like this: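 HEK293-PR-A-luc cells were precultured 5 days in medium with 10% charcoal-stripped FBS, seeded 3,000/well, then exposed to compounds in DMSO for 16 h at 37C. Luciferase was read by ONE-Glo luminescence after 30 min at room temperature.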

For assay [15], the target named is human Thyroid hormone Receptor beta (TRb), THRB (gene 7068) (UniProt P10828). Nature of the assay: ATG_hTRb_XSP2: Attagene TRANS-FACTORIAL Multi-Species (XSP2) HepG2 Assay for human Thyroid hormone Receptor beta (TRb) (AID 2283840).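 Also: actives raise reporter mRNA so potency reflects agonist-like gain of signal.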 Put shortly: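 HepG2 cells were transiently transfected with GAL4-UAS multiplexed reporter units expressing chimeric NR-Gal4 proteins, dosed 24 h; reporter mRNA was quantified by RT-PCR, fluorescent labeling, HpaI digestion and capillary electrophoresis, fitted for gain of signal versus DMSO.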

Assay [16] in a line: CEETOX_H295R_ANDR_noMTC: CeeTox H295R High-throughput Steroidogenesis Assay for Androstenedione (ANDR), maximum tolerated concentration (MTC) filtered results only (AID 2283915; active = hit-call score of the fitted dose curve at least 0.9, where 1 is the maximum; inactive = score below 0.9). The note with it: actives raise or lower the signal. In short, it runs like this:
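H295R cells, passage 10 or below, prestimulated 48 h with 10 uM forskolin, then exposed 48 h to chemical in 0.1% DMSO. Medium androstenedione extracted with MTBE, quantified by HPLC-MS/MS; concentrations not MTC-filtered; bidirectional fit versus DMSO.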

Assay [17] is described as follows: CEETOX_H295R_TESTO_noMTC: CeeTox H295R High-throughput Steroidogenesis Assay for Testosterone (TESTO), maximum tolerated concentration (MTC) filtered results only (AID 2283924; active = hit-call score of the fitted dose curve at least 0.9, where 1 is the maximum; inactive = score below 0.9). To be noted: actives raise or lower the signal. Put shortly: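 H295R cells prestimulated 48 h with 10 uM forskolin, then exposed 48 h to chemicals in 0.1% DMSO final. Testosterone in medium quantified by MTBE extraction and HPLC-MS/MS; bidirectional fit versus DMSO, concentrations […] filtered by MTT-based maximum tolerated concentration.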

For assay [18], the target named is Thyroid hormone receptor alpha (Rattus norvegicus) + Thyroid hormone receptor beta (Rattus norvegicus) (UniProt P18113+P63059). Nature of the assay: TOX21_TR_LUC_GH3_Agonist_Followup: Tox21 GH3 Thyroid Hormone Receptor Agonism Luciferase Follow-Up Assay (AID 2283939). In short, it runs like this:
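Rat GH3 cells (1,500/well) in serum-free assay medium, treated with 15-point series, 92 uM to 5 nM final, for 24 h at 37C. Luciferase via ONE-Glo luminescence; gain of signal fitted against DMSO, T3 positive control.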

Results filed as inconclusive are left out. Some compounds were tested as several samples or in several runs, with calls that do not always agree. Calls of active or inactive are those of the source. The calls were made as follows, unless noted: active = hit-call score of the fitted dose curve at least 0.9, where 1 is the maximum; inconclusive = response in the unintended direction; inactive = score below 0.9.

human Thyroid hormone Receptor beta (TRb), THRB (gene 7068), sequence (P10828 whole entry, looked up, the tested form may be a part): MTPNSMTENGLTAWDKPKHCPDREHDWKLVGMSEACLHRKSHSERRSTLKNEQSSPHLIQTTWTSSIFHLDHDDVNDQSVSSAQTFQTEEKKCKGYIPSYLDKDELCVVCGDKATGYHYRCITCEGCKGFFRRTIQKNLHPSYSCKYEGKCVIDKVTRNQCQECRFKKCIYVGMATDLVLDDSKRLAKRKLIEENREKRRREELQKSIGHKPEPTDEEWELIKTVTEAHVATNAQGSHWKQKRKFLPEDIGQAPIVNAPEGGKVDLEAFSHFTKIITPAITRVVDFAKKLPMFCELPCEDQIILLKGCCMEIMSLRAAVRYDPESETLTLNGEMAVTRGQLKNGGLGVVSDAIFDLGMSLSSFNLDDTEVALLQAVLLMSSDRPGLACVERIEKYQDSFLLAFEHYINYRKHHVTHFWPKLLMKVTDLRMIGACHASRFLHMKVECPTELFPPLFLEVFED
PGR (gene 5241), sequence (P06401 whole entry, looked up): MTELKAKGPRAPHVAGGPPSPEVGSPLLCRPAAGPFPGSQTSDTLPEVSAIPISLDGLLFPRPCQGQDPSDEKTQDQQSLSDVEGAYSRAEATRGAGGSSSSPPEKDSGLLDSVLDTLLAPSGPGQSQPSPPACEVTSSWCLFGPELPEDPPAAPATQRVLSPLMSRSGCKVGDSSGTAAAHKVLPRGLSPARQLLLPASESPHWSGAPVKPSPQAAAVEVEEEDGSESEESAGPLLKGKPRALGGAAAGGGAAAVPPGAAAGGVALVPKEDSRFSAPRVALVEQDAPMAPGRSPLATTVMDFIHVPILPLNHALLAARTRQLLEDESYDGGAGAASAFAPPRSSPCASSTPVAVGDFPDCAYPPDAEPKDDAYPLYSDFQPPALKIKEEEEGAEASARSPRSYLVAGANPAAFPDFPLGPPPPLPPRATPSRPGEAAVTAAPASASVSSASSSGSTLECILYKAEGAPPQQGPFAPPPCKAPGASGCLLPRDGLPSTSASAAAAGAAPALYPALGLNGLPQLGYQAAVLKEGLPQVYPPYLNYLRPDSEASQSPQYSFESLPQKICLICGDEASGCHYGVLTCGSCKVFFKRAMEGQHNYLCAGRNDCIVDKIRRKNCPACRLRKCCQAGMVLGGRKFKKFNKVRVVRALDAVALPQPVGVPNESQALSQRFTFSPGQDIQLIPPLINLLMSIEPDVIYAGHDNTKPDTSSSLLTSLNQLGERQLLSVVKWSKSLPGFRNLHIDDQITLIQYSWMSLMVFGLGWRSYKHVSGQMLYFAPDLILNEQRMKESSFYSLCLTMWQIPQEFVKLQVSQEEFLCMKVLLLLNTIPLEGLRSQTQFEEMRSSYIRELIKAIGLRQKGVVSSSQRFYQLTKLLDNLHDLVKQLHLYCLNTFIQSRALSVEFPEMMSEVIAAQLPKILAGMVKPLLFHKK
Thyroid hormone receptor alpha (Rattus norvegicus) + Thyroid hormone receptor beta (Rattus norvegicus), sequence (P63059 whole entry, looked up): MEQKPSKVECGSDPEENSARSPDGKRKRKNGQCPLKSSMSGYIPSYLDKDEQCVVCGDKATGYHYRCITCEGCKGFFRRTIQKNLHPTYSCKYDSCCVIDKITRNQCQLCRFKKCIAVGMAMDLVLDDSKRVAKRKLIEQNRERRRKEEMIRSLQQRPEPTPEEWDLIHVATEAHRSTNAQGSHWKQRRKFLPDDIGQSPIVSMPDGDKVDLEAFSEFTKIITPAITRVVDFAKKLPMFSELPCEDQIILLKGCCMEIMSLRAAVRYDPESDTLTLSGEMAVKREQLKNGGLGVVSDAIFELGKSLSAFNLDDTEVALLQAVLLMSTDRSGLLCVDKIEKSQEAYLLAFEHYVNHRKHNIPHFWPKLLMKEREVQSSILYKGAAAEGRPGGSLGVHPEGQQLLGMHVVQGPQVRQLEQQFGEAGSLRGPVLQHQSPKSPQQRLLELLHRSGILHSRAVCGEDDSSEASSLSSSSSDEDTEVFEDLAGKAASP
Thyroid hormone receptor alpha (Rattus norvegicus) + Thyroid hormone receptor beta (Rattus norvegicus), sequence (P18113 whole entry, looked up): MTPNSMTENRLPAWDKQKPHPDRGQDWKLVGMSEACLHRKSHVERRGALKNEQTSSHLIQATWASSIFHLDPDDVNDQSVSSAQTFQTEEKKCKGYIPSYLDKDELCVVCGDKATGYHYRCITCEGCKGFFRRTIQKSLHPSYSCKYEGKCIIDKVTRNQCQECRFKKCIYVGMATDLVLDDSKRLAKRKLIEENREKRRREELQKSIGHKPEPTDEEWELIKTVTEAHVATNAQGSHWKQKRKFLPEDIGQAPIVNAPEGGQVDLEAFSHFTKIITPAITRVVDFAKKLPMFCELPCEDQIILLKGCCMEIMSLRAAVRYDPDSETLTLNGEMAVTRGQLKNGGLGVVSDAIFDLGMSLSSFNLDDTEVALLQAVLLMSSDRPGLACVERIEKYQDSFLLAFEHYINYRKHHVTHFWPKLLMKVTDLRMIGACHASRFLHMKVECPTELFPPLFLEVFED

`CCOC(=O)c1ccccc1N`: the outcome in assay [1], in assay [2], in [4], in [5], in [6] and in assay [7] was inactive. The outcome in assay [8] and in assay [9] was inactive. The AC50 (usually the midpoint of the concentration-response curve, whichever way the signal moves) in [3] is 41.3 µM (active).
With `CCOP(=S)(Oc1ccc([N+](=O)[O-])cc1)c1ccccc1` (centres undefined), the outcome in assay [10], in assay [11] and in assay [13] was inactive. The concentration at half-maximal activity (AC50) is 5.36 µM (active) with PGR (gene 5241) [12] and 7.8 µM (active) in the assay with PGR (gene 5241) [14].
As for `O=S(=O)(F)C(F)(F)C(F)(F)C(F)(F)C(F)(F)C(F)(F)C(F)(F)C(F)(F)C(F)(F)F`, the result in assay [10] was inactive.
As to `O=NN1CCCC1`, the result in assay [10] and in [11] was inactive.
With `c1ccc2c(c1)Nc1ccccc1S2`, the molecule was called inactive in assay [15].
As for `OCC(F)(F)OC(F)(F)C(F)(F)OC(F)(F)C(F)(F)OC(F)(F)CO`, in assay [10], the outcome was inactive.
As to `O=c1ssc(Cl)c1Cl`, the values for the half-maximal activity concentration (AC50) in assay [10] and in [11] were 9.92 µM (active) and 80.9 µM (active), respectively.
On to `OCC(F)(F)OC(F)(F)C(F)(F)OC(F)(F)C(F)(F)OC(F)(F)F`, for which the outcome in assay [10] was inactive.
`CCOP(=S)(OCC)SCS(=O)(=O)CC`: the AC50 was 39.2 µM (active) in [1]; 43 µM (active) in assay [2]; 37.9 µM (active) in [16]; 45 µM (active) in assay [4]; 33.5 µM (active) in assay [6]; 45.4 µM (active) in [17]. Besides, the outcome in assay [3], in assay [5], in assay [7], in assay [8] and in [9] was inactive.
On to `c1ccc2c(c1)sc1ccccc12`, for which the outcome in assay [10] and in assay [11] was inactive.
For `CCCCc1ccc(O)cc1`, the concentration at half-maximal activity (AC50) in assay [15] is 31 µM (active). Further, the molecule was classed as inactive in assay [15], in assay [10] and in assay [11].
For the molecule `O=S(=O)(c1ccc(O)cc1)c1ccc(O)cc1`, the outcome in assay [15] was inactive.
As to `O=C(O)C(Cl)Cl`, the outcome in [18] was inactive.
`CCC(C)(C)c1ccc(O)cc1`: the molecule was classed as inactive in assay [15] and in assay [11].
As to `O=P(Oc1ccccc1)(Oc1ccccc1)Oc1ccccc1`, the AC50 in [10] is 50 µM (active).

(Values after PubChem BioAssay (EPA / NIEHS).)
